SMARCA2 activ: SMARCA2 (BRM) function activators, primary screen, cell-based, luminescence, high throughput; MG213 cells, MMTV-luciferase reporter, dexamethasone, overnight; AID 652017, 2013; activation, % at 9.1 µM; 1% of 370,000 active; in the data active = activation above about 7.8%;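 note: 0% = vehicle wells and 100% = reference activator wells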
ssDAF-12 act: S. stercoralis DAF-12 nuclear receptor activators, primary screen, cell-based, luminescence, HEK293, GRIP1 co-expression, lit1-tk-luc; Nuclear hormone receptor DAF-12 (Strongyloides stercoralis); HEK293 ssDAF-12/GRIP1 lit1-tk-luc reporter; % of 3 µM dafachronic acid response; activation, % at 6.8 µM; 1% of 370,000 active; AID 652126, 2013;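 active = activation above the mean over all tested compounds plus 3 SD, cut at about 0.9% in these data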;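 note: 0% = DMSO-only wells and 100% = 3 µM delta7-dafachronic acid wells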
DAX1 inh-1: DAX1 (NR0B1) inhibitors, primary screen, cell-based, HEK293, Gal4-DAX1, luciferase luminescence; HEK293 Gal4-DAX1 luciferase reporter; 0.99% of 340,000 active; inhibition, % at 6.75 µM; AID 504766, 2011;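 active = inhibition above the mean over all tested compounds plus 3 SD, cut at about 4.2% in these data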;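 note: 0% = DAX1-transfected cells with DMSO and 100% = empty-vector control cells with DMSO; inhibition shows as a rise in luminescence from relieved DAX1 repression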
Target sequence (P51843 207-470 limits assumed): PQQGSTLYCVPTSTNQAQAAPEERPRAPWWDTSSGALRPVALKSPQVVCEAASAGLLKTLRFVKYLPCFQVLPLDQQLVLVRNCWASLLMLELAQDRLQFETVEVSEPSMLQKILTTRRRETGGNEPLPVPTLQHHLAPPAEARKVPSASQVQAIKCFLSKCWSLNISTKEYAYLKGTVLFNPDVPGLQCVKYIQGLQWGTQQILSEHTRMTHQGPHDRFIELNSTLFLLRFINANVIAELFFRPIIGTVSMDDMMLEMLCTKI
hcDAF12 agonist: H. contortus DAF-12 nuclear receptor activators, primary screen, cell-based, luminescence, HEK293, lit1-tk-luc reporter. HEK293 hcDAF-12 lit1-tk-luc reporter; 0% DMSO, 100% Δ7-dafachronic acid. activation, % at 6.8 µM. 1.4% of 370,000 active. AID 652067, 2013;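 active = activation above the mean of all tested compounds plus 3 SD, cut at about 5.5% in these data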;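 note: 100% = response to 3 µM Δ7-dafachronic acid high control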
hgDAF12 agonist: H. glycines DAF-12 receptor agonists, primary screen, cell-based, luminescence, HEK293, GAL4 fusion, UAS-luciferase; Nuclear hormone receptor DAF-12 (Heterodera glycines), GAL4 fusion; HEK293 GAL4-hgDAF12 UAS-luciferase reporter, agonist luminescence; normalized to butyrate control; activation, % at 6.8 µM; 1.8% of 370,000 active; AID 687014, 2013;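 active = activation above a cutoff set at the mean of all screened compounds plus 3 SD, cut at about 10% in these data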;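 note: 0% = DMSO wells and 100% = sodium butyrate wells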
DAX1 inh-2: DAX1 (NR0B1) inhibitors on StAR promoter, primary screen, cell-based, luminescence, SF-1 (NR5A1), full-length DAX-1. AID 652010, 2013. HEK293T StAR-luciferase reporter, SF-1/DAX-1 repression relief. inhibition, % at 6.8 µM. 1.1% of 370,000 active;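 active = inhibition above the mean over all tested compounds plus 3 SD, cut at about 3.6% in these data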;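 note: 0% = DAX-1 cells with DMSO and 100% = cells lacking DAX-1 with DMSO; higher inhibition means more luminescence from relief of DAX-1 repression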
Active calls of the source: *; . = no result given. Most compounds without a hit are left out; they make up all but 4.8% or so of the library.

SMILES | SMARCA2 activ | ssDAF-12 act | DAX1 inh-1 | hcDAF12 agonist | hgDAF12 agonist | DAX1 inh-2
COc1ccc(C2c3ccccc3NC3C2C(=O)N(Cc2ccc(OC)cc2OC)[C@H]3Cc2ccccc2)cc1 (stereo partly specified) | -3.2 | -1.6 | . | -1.4 | 4.0 | -1.5
COC(=O)[C@]12C[C@H](CC(=O)N3CCN(C(=O)c4ccco4)CC3)C(=O)N(CCC3=CCCCC3)C1=C[C@H](C(C)(C)C)O[C@@H]2C | -2.9 | -1.2 | . | 0.9 | 0.9 | 0.9
O=C(Nc1cccnc1)c1ccc2ccccc2c1O | 6.5 | 0.6 | 4.3* | 2.4 | 9.0 | 1.1
CCCc1cc(C(=O)Nc2cc(OC)ccc2OC)cs1 | 0.0 | 1.2* | 1.1 | 5.3 | 5.3 | 1.2
COc1ccc(/C=C2\CCc3ccccc3C2=O)cc1OC | 1.8 | -1.4 | 0.0 | -0.1 | 4.2 | 1.5
OCCNc1nc(Nc2ccc(O)cc2)nc2ccccc12 | -2.8 | -1.1 | 5.8* | -0.1 | 0.9 | 0.7
Cc1ccc(Cc2c(-c3ccc(Cl)cc3)nc3cc(C)c(Br)c(C)n23)cc1 | 2.7 | 1.2* | . | 2.6 | 3.2 | 4.1*
CC(=O)NC(=S)Nc1ccccc1C(=O)NC1CCCCC1 | -2.4 | 3.9* | -0.1 | -0.5 | 3.3 | 1.1
O=C(Cc1ccccc1)N1CCc2ccccc21 | 4.0 | -1.8 | -0.4 | 0.0 | 0.8 | -0.6
CCCOc1ccc(-c2nc(=S)[nH][nH]2)cc1 | -0.9 | -0.7 | 4.5* | 2.6 | 6.0 | 2.5
O=[N+]([O-])c1cc(Oc2cccnc2)cc([N+](=O)[O-])c1 | 0.2 | -1.7 | 4.4* | -3.0 | -4.2 | -1.1
O=C(NCc1csc(-c2cccs2)n1)C1CCCCC1 | 0.7 | 0.3 | 4.5* | 3.6 | 7.6 | 1.0
COc1ccccc1C(=O)NC1CCCCN(Cc2ccc(C)cc2)C1=O (stereo unspecified) | -0.8 | -1.1 | . | 0.7 | 1.4 | -0.6
Clc1cccc(-c2nc3c4ccccc4ccn3c2CC2CCCCC2)c1 | -0.1 | 1.1* | . | 4.2 | 2.5 | 1.8
Cc1ccc(S(=O)(=O)N2c3ccccc3C[C@H]2CC=C(c2ccccc2)c2ccccc2)cc1 | . | -1.3 | . | 2.5 | 1.6 | .
O=C(C1CCC(CNc2c(N3CCCCC3)c(=O)c2=O)CC1)N1CCN(C2CCCCC2)CC1 (stereo unspecified) | -1.5 | -1.8 | 4.4* | -1.1 | -0.8 | 1.2
CC1(C)c2ccccc2C(=O)c2ccccc21 | 0.8 | -1.0 | 1.3 | 0.3 | -1.5 | -0.2
COC(=O)N1C[C@H](OCCCOCc2ccccc2)[C@H]2C[C@@H]1c1ccccc1O2 | -1.9 | -0.6 | . | -0.7 | 0.3 | 0.3
Cc1ccc(NC(=S)N2CCC(O)CC2)c(C)c1 | -3.3 | -0.8 | 0.5 | -1.6 | 1.4 | -0.8
COC1C(O)C(O)C(O)C(O)C1O (stereo unspecified) | -2.7 | -1.2 | 4.9* | 0.5 | 0.5 | -0.3
COc1ccc(NC(=O)c2cc3ccccc3o2)cc1OC | 1.2 | -0.7 | 3.2 | -0.2 | 5.1 | 0.8
Nc1nc2ncccn2c1-c1ccc(F)cc1 | -1.6 | -0.5 | . | 1.9 | -2.6 | -0.6
Brc1ccc(-c2noc(CCc3ccccc3)n2)o1 | 1.4 | 0.3 | 2.2 | 6.1* | 7.1 | 1.9
O=C(NCCSc1ccccc1)c1ccccc1 | 0.6 | 0.2 | 2.7 | 4.8 | 11.6* | 3.3
CCCCCCCCN1C(=O)[C@@H](CC(=O)N2CCCC2)C[C@@]2(C(=O)OC)C1=C[C@H](C(C)(C)C)O[C@@H]2C | -4.9 | -1.1 | . | 1.5 | -0.6 | -1.1
SMILES | SMARCA2 activ | ssDAF-12 act | DAX1 inh-1 | hcDAF12 agonist | hgDAF12 agonist | DAX1 inh-2
COC(=O)[C@]12C[C@H](CC(=O)NCCCCc3ccccc3)C(=O)N(Cc3ccc4c(c3)OCO4)C1=C[C@H](C(C)C)O[C@@H]2C1CC1 | -1.5 | -1.0 | . | -0.6 | 0.4 | 0.0
O=S(=O)(NCc1ccc2c(c1)OCO2)c1ccc(F)cc1 | -1.0 | -0.6 | 7.5* | -1.9 | -2.6 | 0.7
NC(=O)c1ncn([C@@H]2O[C@H](C(=O)N[C@H](Cc3c[nH]c4ccccc34)C(=O)N3CCN(C(=O)N4CCOCC4)CC3)[C@@H](O)[C@H]2O)n1 | -0.5 | -0.8 | . | -1.0 | 0.5 | -0.5
CCCn1nnc(NC(=O)c2cc3ccccc3o2)n1 | 7.5 | -0.7 | 5.7* | 3.5 | 9.3 | 2.7
COc1ccc(Cl)cc1C(=O)N/N=C/c1ccc(N2CCOCC2)cc1 | -1.4 | -1.1 | -1.8 | -0.2 | -0.5 | -0.2
Cc1ccc2nc(-c3ccc(NS(=O)(=O)c4ccccc4)cc3)sc2c1 | 1.2 | -0.5 | -0.3 | -0.1 | 4.1 | 1.1
O=C(O)CCSc1nc2ccccc2n1-c1ccccc1 | 3.0 | -0.6 | -0.2 | 6.0* | -0.1 | 0.6
CC(C)C[C@H]1COc2cccc(F)c2S(=O)(=O)N1 | -2.1 | -0.8 | . | -1.7 | 3.3 | -0.6
Cc1ccc(S(=O)(=O)NCc2ccc3c(c2)cc(C)n3C)cc1 | -1.8 | -1.5 | 0.7 | 1.6 | 0.9 | 0.8
Cc1ccc(CNC(=O)C2CCC(=O)N(CCc3ccc(Cl)cc3)C2)s1 (stereo unspecified) | -0.2 | 1.1* | 0.6 | -1.3 | 1.5 | -0.6
Cc1ccc(C(=O)Nc2ccc3cn[nH]c3c2)cc1S(=O)(=O)N1CCCCC1 | -1.5 | 0.2 | -0.4 | 6.1* | 6.1 | 0.2
O=C(CCc1ccccc1)Nc1ccccc1F | -2.2 | -0.3 | 2.2 | 2.0 | 11.7* | 3.7*
O=C(Nc1ccc(N2C(=O)CC(c3ccccc3)C2=O)c(Cl)c1)c1ccccn1 (stereo unspecified) | . | -1.4 | . | -0.1 | -0.9 | .
COC(=O)CCCC(=O)OC | -1.2 | -1.3 | 4.3* | 2.5 | 0.4 | 0.1
Cc1cc2cc3c(cc2nc1SCc1ccccn1)OCCO3 | 2.7 | 0.4 | -0.2 | -1.6 | -0.5 | -0.5
O=C(CC1=NCCNC(c2ccccc2)C1)c1ccccc1O (stereo unspecified) | 2.9 | -0.1 | -0.2 | 5.8* | 6.6 | 1.5
CCOc1cc(/C=N/Nc2ccccc2Cl)ccc1OCC(=O)O | 3.6 | 0.1 | -1.5 | 6.3* | 0.1 | 1.7
COC(CNC(=O)[C@H](Cc1c[nH]c2ccccc12)NC1(C(=O)NCc2ccccc2)CCCCC1)OC | . | -1.5 | . | -1.7 | -3.9 | .
Cc1ccc(NC(=O)C(C)OC(=O)Cc2c[nH]c3ccccc23)cc1 (stereo unspecified) | -2.6 | 0.2 | -1.2 | 2.2 | 3.7 | -1.3
COc1cc2sc3cc(NCc4ccc5c(c4)OCO5)ccc3c(=O)c2cc1OC | 3.3 | -1.2 | 0.6 | 0.3 | 4.2 | 0.7

From PubChem BioAssay
